Assay results taken from PubChem BioAssay (Tox21).
Unmarked numbers belong to inactive results. Results filed as inconclusive are left out. Entries that show only a call come without a potency. Active and inactive are the calls of the source. Unless noted, the call rests on the fitted dose curve; in most records, active means well fitted curve in the direction sought with a large enough effect in the repeat runs; inconclusive means weak or mixed curves; inactive means no such curve, though single readings can be large; an effect the other way counts as inactive or inconclusive.

Legend:
[1] = biological target: Luciferin 4-monooxygenase (Photinus pyralis) (UniProt P08659); experiment: qHTS assay to identify small molecule inhibitors of firefly luciferase (AID 1224835); further: nearly all actives have a fitted effect of over 25% in size; further: potency means the concentration at half of the fitted maximal effect
Luciferin 4-monooxygenase (Photinus pyralis), sequence (P08659 whole entry, looked up): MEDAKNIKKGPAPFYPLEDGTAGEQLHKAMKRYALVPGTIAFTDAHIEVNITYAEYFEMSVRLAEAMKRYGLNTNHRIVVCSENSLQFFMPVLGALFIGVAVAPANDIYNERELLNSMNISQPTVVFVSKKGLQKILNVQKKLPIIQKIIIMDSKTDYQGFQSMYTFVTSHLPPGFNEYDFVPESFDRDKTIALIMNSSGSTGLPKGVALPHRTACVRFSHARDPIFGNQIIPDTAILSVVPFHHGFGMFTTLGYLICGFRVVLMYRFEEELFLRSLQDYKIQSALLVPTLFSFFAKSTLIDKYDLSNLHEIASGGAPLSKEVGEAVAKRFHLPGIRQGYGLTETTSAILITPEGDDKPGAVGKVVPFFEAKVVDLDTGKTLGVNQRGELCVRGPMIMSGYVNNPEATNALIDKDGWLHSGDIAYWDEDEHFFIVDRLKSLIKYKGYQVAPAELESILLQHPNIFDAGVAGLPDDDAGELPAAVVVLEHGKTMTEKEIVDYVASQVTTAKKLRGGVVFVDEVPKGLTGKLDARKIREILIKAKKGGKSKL
Outline: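 Biochemical qHTS: compounds run as interplate titrations against purified firefly enzyme, with D-luciferin and ATP each at its KM concentration. Light output recorded by CCD imaging.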

[2] = qHTS assay to identify small molecule agonists of the constitutive androstane receptor (CAR) signaling pathway - cell viability counter screen (AID 1224836); further: nearly all actives have a fitted effect of over 45% in size
Outline: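 Double-stable HepG2 hepatoma cells (hCAR plus CYP2B6-2.2kb) are treated for 23 h at 37 C with test compounds in 15-point concentration series. PK11195 at 0.75 uM final is co-added. Cell viability is quantified by CellTiter-Fluor.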

[3] = qHTS assay to identify small molecule antagonists of the constitutive androstane receptor (CAR) signaling pathway - cell viability counter screen (AID 1224837); further: nearly all actives have a fitted effect of over 45% in size
Outline: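 Cytotoxicity counter-screen: CellTiter-Fluor fluorescence after 23 h compound exposure (15-point qHTS) in double-stable HepG2-CYP2B6-hCAR cells, with 50 nM CITCO added.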

[4] = biological target: Nuclear receptor subfamily 1 group I member 3 (Homo sapiens) (UniProt Q14994); experiment: qHTS assay to identify small molecule antagonists of the constitutive androstane receptor (CAR) signaling pathway (AID 1224838);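 further: HepG2 cells stably expressing hCAR with CYP2B6 luciferase reporter stimulated by CITCO; nearly all actives have a fitted effect of over 40% in size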
Nuclear receptor subfamily 1 group I member 3 (Homo sapiens), sequence (Q14994 whole entry, looked up): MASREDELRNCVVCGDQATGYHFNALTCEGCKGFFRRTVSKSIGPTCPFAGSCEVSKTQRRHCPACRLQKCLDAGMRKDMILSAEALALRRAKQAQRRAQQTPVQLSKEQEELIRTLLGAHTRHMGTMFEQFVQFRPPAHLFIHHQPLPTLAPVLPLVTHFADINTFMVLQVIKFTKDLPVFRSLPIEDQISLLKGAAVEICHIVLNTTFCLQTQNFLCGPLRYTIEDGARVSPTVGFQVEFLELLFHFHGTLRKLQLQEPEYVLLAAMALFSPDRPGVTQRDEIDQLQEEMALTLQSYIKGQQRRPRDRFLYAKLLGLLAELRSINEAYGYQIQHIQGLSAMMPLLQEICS
Outline: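 Antagonism measured as luciferase signal (ONE-Glo, 30 min, room temperature) in CAR-stimulated cells: HepG2-CYP2B6-hCAR double-stable line exposed 24 hr at 37 C to compound in a 15-point series plus 50 nM CITCO.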

[5] = biological target: Nuclear receptor subfamily 1 group I member 3 (Homo sapiens) (UniProt Q14994); experiment: qHTS assay to identify small molecule agonists of the constitutive androstane receptor (CAR) signaling pathway (AID 1224839); further: nearly all actives have a fitted effect of over 15% in size; further: potency means the concentration at half of the fitted maximal effect;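 on activation: HepG2 cells stably carrying human CAR and a CYP2B6 luciferase reporter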
Outline: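 Readout: firefly luciferase luminescence via ONE-Glo. System: HepG2 double-stable for hCAR and CYP2B6-2.2kb. Conditions: 15-point compound titration, PK11195 at 0.75 uM final, 24 h incubation.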

[6] = qHTS assay to identify small molecule antagonists of the estrogen related receptor signaling pathway with the pleiotropic PPARgamma coactivator (PGC) from Tox21 10K library - cell viability counter screen (AID 1224840; active means well fitted cell-killing curve with a large enough effect in the repeat runs, not every such curve was filed as active; further: nearly all actives have a fitted effect of over 40% in size)
Outline: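 Counter-screen for cytotoxicity: after 17.5 h compound exposure at 37 C, CellTiter-Fluor reagent added to PGC/ERR cells for 30 min and fluorescence read. Cells were seeded at 2,000 per well 6 h before dosing.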

[7] = qHTS assay to identify small molecule antagonists of the estrogen related receptor signaling pathway with the pleiotropic PPARgamma coactivator (PGC) from Tox21 10K library (AID 1224841; call rule not given here; further: actives are mostly falling curves and most rising ones were filed inactive; nearly all actives have a fitted effect of over 50% in size)
Outline: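 Luminescence (One-Glo, 30 min at room temperature) after 18 h compound treatment at 37 C of PGC/ERR reporter cells plated at 2,000 cells/well and settled 6 h beforehand.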

[8] = qHTS assay to identify small molecule agonists of the estrogen related receptor signaling pathway with the pleiotropic PPARgamma coactivator (PGC) from Tox21 10K library (AID 1224842); further: nearly all actives have a fitted effect of over 15% in size; further: potency means the concentration at half of the fitted maximal effect
Outline: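 PGC/ERR reporter cell line, 2,000 cells per well, incubated 6 h at 37 C before 23 nL compound in DMSO was added. After 18 h at 37 C, One-Glo luminescence read following 30 min at room temperature.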

[9] = qHTS assay to identify small molecule agonists of the hypoxia (HIF-1) signaling pathway - cell viability counter screen (AID 1224844; calls by dose curve; further: nearly all actives have a fitted effect of over 50% in size)
Outline: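 Cytotoxicity measured by CellTiter-Glo ATP luminescence in the wells also read for beta-lactamase signal. Cells were HRE-bla ME-180 (2,000/well, 0.5% dialyzed FBS), exposed to compounds for 17 h at 37C.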

[10] = qHTS assay to identify small molecule agonists of H2AX (AID 1224845; active means well fitted activation curve with a large enough effect in the signal ratio in the repeat runs, not every such curve was filed as active; the % refers to the signal ratio)
Outline: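 Wild-type CHO-K1 cells, plated overnight, exposed 3hr at 37C to 15 concentrations (0.76% DMSO final). Lysed, then HTRF anti-pH2AX (S139) cryptate and anti-H2AX-d2 antibodies, 24 hr room temperature; 665/620 nm emission read.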

[11] = qHTS assay to identify small molecule agonists of the hypoxia (HIF-1) signaling pathway (AID 1224846; active means well fitted activation curve with a large enough effect in the signal ratio in the repeat runs, not every such curve was filed as active; the % refers to the signal ratio)
Outline: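 Compounds added to ME-180 cells carrying hypoxia-response-element beta-lactamase reporter (0.5% dialyzed FBS, 5 h preplating), 17 h at 37C; agonist activity detected by CCF4-AM B/G FRET read-out.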

[12] = qHTS assay to identify small molecule agonists of H2AX - cell viability counter screen (AID 1224847; calls by dose curve; further: top concentration of the series differs between compounds; nearly all actives have a fitted effect of over 30% in size)
Outline: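 For this counter screen, overnight-attached CHO-K1 cells received test compounds (15 concentrations, 0.76% DMSO final); 3 hr later at 37C, CellTiter-Glo reagent was added and luminescence recorded after 30 min at room temperature.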

[13] = qHTS assay to identify small molecule antagonists of the estrogen related receptor (ERR) signaling pathway from Tox21 library (AID 1224848); further: nearly all actives have a fitted effect of over 50% in size
Outline: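 Quantitative high-throughput format: ERR reporter cells (2,000/well) pre-incubated 6 h, treated 18 h at 37 C with compounds in DMSO alongside positive and negative controls, then read by ONE-Glo luminescence.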

[14] = qHTS assay to identify small molecule agonists of the estrogen related receptor (ERR) signaling pathway from Tox21 library (AID 1224849; calls by dose curve; further: nearly all actives have a fitted effect of over 15% in size); conditions: ERR reporter cell line, ONE-Glo luciferase, 18 h; at 92.4 µM (top of the series) unless noted
Outline: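 Luminescent agonist read-out (One-Glo, 30-minute room-temperature incubation) following 18-hour compound treatment at 37 C of the ERR cell line, which had been plated 6 hours before dosing.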

[15] = qHTS RealTime-Glo MT Cell Viability Assay in HepG2 cells - 24 hour (AID 1224867); further: nearly all actives have a fitted effect of over 50% in size
Outline: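 HepG2 cells were seeded at 600 cells/well together with NanoLuc luciferase and a cell-permeant prosubstrate, preincubated 5 h at 37 C/5% CO2, then pin-dosed with compounds in DMSO. Nonlytic luminescence from viable cells was read at each time point.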

[16] = A CellTox Green Cytotoxicity Assay to monitor cytotoxicity in HEK293 cells - 0 hour (AID 1224869); further: nearly all actives have a fitted effect of over 50% in size
Outline: (§1)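 Fluorescence from a DNA-binding dye excluded by viable cells was measured repeatedly in the same HEK293 wells (600 cells/well) during continuous compound exposure at 37 C. Each assay gives one read point: 0, 8, 16, 24, 32 or 40 h.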

[17] = qHTS RealTime-Glo MT Cell Viability Assay in HepG2 cells - 40 hour (AID 1224870); further: nearly all actives have a fitted effect of over 50% in size
Outline: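 HepG2 cells (600/well) mixed with RealTime-Glo MT reagent, settled 5 h at 37 C/5% CO2 before compound addition. Nonlytic NanoLuc luminescence from viable-cell prosubstrate reduction read repeatedly during 40 h treatment at 37 C.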

[18] = biological target: Thyrotropin receptor (Homo sapiens) (UniProt P16473); experiment: qHTS assay to identify small molecule agonists of the thyroid stimulating hormone receptor (TSHR) signaling pathway (AID 1224843; calls by dose curve; further: nearly all actives have a fitted effect of over 45% in size; further: potency means the concentration at half of the fitted maximal effect)
Thyrotropin receptor (Homo sapiens), sequence (P16473 whole entry, looked up): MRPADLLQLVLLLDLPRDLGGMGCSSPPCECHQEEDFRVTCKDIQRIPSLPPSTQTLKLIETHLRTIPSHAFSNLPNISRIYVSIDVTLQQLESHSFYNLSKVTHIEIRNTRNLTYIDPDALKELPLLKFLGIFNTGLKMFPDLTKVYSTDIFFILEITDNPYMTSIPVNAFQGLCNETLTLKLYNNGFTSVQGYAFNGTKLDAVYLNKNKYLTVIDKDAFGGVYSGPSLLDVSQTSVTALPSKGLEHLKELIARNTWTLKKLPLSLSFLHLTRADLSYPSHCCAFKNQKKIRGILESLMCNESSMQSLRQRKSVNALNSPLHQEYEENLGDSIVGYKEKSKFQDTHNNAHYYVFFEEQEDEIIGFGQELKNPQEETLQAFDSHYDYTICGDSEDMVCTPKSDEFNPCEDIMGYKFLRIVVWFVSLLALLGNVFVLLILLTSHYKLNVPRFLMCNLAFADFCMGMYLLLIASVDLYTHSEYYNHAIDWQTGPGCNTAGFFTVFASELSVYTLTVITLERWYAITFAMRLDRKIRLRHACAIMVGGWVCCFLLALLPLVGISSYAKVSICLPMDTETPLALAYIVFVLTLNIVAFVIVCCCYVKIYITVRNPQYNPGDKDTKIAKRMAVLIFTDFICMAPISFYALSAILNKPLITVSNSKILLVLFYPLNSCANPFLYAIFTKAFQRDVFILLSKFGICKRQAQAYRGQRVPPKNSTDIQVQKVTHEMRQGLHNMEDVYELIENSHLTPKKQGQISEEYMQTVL
Outline: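 Agonist-mode screen: TSHR HEK293 cells received test chemicals for half an hour at room temperature, then HTRF cAMP detection reagents for one hour prior to fluorescence measurement. Each chemical ran as a 15-concentration series, triplicated.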

[19] = A CellTox Green Cytotoxicity Assay to monitor cytotoxicity in HEK293 cells - 40 hour (AID 1224871); further: nearly all actives have a fitted effect of over 45% in size
Outline: as §1

[20] = qHTS RealTime-Glo MT Cell Viability Assay in HEK293 cells - 32 hour (AID 1224868)
Outline: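 HEK293 cells were seeded at 600 cells/well together with NanoLuc luciferase and cell-permeant prosubstrate, preincubated 5 h at 37 C/5% CO2, then given compound in DMSO by pintool. Luminescence from viable-cell prosubstrate reduction was read repeatedly over 40 h.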

Row | Structure (SMILES) | Potency [1] | Potency [2] | Potency [3] | Potency [4] | Potency [5] | Potency [6] | Potency [7] | Potency [8] | Potency [9] | Potency [10] | outcome [11] | Potency [12] | Potency [13] | activity change, positive = activation [14] | outcome [15] | Potency [16] | Potency [17] | Potency [18] | Potency [19] | Potency [20]
1 | COc1cc(C)c(Cc2cnc(N)nc2N)cc1OC | inactive | inactive | inactive | inactive | inactive | inactive | inactive | inactive | inactive | inactive | inactive | inactive | inactive | -2.44% [at 42.5 µM] | inactive | inactive | inactive | – | – | –
2 | C=CC(=O)NC(C)(C)C | inactive | inactive | inactive | inactive | inactive | inactive | – | – | inactive | inactive | inactive | inactive | – | – | inactive | inactive | – | inactive | inactive | –
3 | CC(O)C(C)O (stereo unspecified) | inactive | inactive | inactive | inactive | inactive | inactive | – | – | inactive | – | inactive | inactive | – | – | inactive | inactive | – | inactive | – | inactive
4 | CC(C)(C(=O)O)c1ccc(C(O)CCCN2CCC(C(O)(c3ccccc3)c3ccccc3)CC2)cc1 (stereo unspecified) | inactive | inactive | inactive | inactive | inactive | inactive | – | – | inactive | inactive | – | inactive | – | – | inactive | inactive | – | inactive | inactive | inactive
5 | c1ccc(CCNc2nc(-c3ccccc3)cs2)cc1 | 3.47 µM (active) | inactive | inactive | inactive | 7.5 µM (active) | inactive | – | – | inactive | inactive | inactive | – | – | – | – | inactive | – | inactive | – | inactive
6 | C/C=C1\[C@H]2C=C(C)C[C@]1(N)c1ccc(=O)[nH]c1C2 | inactive | inactive | inactive | inactive | inactive | inactive | – | – | inactive | inactive | inactive | inactive | – | – | – | inactive | – | inactive | inactive | inactive
7 | COc1ccc(C(=O)c2ccc(C)cc2)c(O)c1 | 11.4 µM (active) | inactive | inactive | inactive | 27.6 µM (active) | inactive | inactive | 7.78 µM (active) | inactive | inactive | – | – | inactive | 16.4% (active) | inactive | inactive | – | inactive | inactive | –
8 | Nc1ccc(-c2ccc(F)cc2)cc1 | 31.7 µM (active) | inactive | inactive | inactive | 27.3 µM (active) | inactive | inactive | 5.45 µM (active) | – | inactive | inactive | inactive | inactive | 52% (active) | – | inactive | inactive | – | – | –
9 | CC(C)C/C=C(\C=O)c1ccccc1 | inactive | inactive | inactive | inactive | inactive | inactive | inactive | inactive | inactive | inactive | inactive | inactive | – | -20.3% | – | inactive | inactive | – | inactive | inactive
10 | O=C(O)c1cc(C(=O)O)c(C(=O)O)cc1C(=O)O | inactive | inactive | inactive | inactive | inactive | inactive | inactive | inactive | inactive | inactive | inactive | – | inactive | 4.66% | inactive | inactive | inactive | – | inactive | inactive
11 | COC(=O)c1cc(Cl)ccc1[N+](=O)[O-] | inactive | inactive | inactive | inactive | inactive | inactive | – | – | inactive | inactive | inactive | inactive | – | – | inactive | inactive | inactive | inactive | inactive | –
12 | CC[C@H](NC(C)C)[C@H](O)c1ccc(O)c2[nH]c(=O)ccc12 | inactive | inactive | inactive | inactive | inactive | inactive | inactive | inactive | inactive | – | – | inactive | inactive | 4.6% [at 42.5 µM] | inactive | inactive | inactive | – | inactive | inactive
13 | CCC(=O)O[C@@H]1C[C@H]2CC[C@]1(C)C2(C)C | inactive | inactive | inactive | inactive | inactive | inactive | inactive | inactive | inactive | – | inactive | – | inactive | 0.21% | inactive | inactive | – | – | inactive | inactive
14 | O=C(O)CNc1ccccc1 | inactive | inactive | inactive | inactive | inactive | inactive | inactive | inactive | inactive | inactive | inactive | inactive | inactive | 8.78% | inactive | inactive | inactive | inactive | – | inactive
15 | c1ccc(CN(Cc2ccccc2)Cc2ccccc2)cc1 | inactive | inactive | inactive | inactive | inactive | inactive | – | – | inactive | inactive | inactive | – | – | – | – | inactive | inactive | 17.2 µM (active) | inactive | inactive
16 | Cc1cc(C)c(C)c(O)c1 | inactive | inactive | inactive | inactive | inactive | inactive | inactive | inactive | inactive | inactive | inactive | inactive | inactive | 1.16% | inactive | inactive | inactive | inactive | inactive | inactive
